# Results reported in article PMC4336329 (PLoS ONE, 2015).
# Screen size: about 310,000 compounds; about 2,200 (0.71%) showed an effect of 50% or more. The effect is printed as a negative number. Many of the other results were omitted from the sample, so strong results are more common in it than they were.
# Biological target: human ether-à-go-go-related gene (hERG) potassium channel (human, UniProt Q12809)
# Test: primary screen, population patch clamp on CHO cells stably expressing hERG; higher = less effect of the substance
# human ether-à-go-go-related gene (hERG) potassium channel, sequence (Q12809 whole entry, looked up): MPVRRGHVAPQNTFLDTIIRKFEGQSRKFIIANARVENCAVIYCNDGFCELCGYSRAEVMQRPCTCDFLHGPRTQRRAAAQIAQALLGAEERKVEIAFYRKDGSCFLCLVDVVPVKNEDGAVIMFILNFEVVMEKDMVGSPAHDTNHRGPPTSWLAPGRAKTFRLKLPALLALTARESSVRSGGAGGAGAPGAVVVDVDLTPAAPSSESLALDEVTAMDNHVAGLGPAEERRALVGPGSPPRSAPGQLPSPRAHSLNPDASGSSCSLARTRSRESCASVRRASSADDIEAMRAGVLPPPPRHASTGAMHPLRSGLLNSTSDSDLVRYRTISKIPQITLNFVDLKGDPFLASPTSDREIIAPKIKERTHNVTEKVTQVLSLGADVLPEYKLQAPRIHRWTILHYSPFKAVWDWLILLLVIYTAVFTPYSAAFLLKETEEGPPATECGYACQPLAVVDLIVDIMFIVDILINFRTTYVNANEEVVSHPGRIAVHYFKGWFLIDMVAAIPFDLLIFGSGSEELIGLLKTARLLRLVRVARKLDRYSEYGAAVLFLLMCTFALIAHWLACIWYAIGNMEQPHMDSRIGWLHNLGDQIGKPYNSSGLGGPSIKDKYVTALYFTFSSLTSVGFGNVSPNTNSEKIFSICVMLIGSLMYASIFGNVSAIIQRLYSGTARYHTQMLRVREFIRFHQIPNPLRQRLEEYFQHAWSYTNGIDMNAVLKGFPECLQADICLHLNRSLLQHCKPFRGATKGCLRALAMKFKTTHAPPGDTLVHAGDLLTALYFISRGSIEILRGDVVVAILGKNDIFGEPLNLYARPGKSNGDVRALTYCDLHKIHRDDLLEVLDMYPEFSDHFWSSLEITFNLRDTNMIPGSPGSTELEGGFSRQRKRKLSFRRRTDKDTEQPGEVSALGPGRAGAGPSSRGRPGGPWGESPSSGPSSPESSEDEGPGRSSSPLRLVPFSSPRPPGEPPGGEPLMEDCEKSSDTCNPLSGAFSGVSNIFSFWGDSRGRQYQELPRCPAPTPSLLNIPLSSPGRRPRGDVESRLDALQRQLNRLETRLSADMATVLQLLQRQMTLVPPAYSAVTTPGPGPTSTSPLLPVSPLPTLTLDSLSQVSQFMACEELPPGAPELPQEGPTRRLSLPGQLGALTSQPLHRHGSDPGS
row,Compound,"hERG current change (%, negative = inhibition) at 1uM"
1,COCc1ccc(C(=O)N(C)CC2CCCN(CCc3ccc(Cl)cc3)C2)o1 (stereo not drawn),-65.1%
2,CCCC(=O)N(Cc1cc(=O)[nH]c2ccccc12)c1ccccc1C,13.1%
3,Cc1ccc(C(=O)N/C(=C/c2ccco2)C(=O)N2CCOCC2)cc1,8.19%
4,COc1ccc(CC(=O)OCC(=O)N2CCCc3ccccc32)cc1,7.67%
5,CC1CCC(NC(=O)CN2CCCN(Cc3ccc(F)cc3Cl)C2=O)CC1 (stereo not drawn),8.34%
6,O=C(C[n+]1cccc(CNC(=O)c2ccc(OC(F)F)cc2)c1)c1ccccc1.[Cl-],2.3%
7,O=C(CN1CCN(C(=O)C2COc3ccccc3O2)CC1)Nc1ccc(F)cc1 (stereo not drawn),-63.5%
8,O=C(COc1ccc(Br)cc1)N1CCN(C2CCCC2)CC1,-42.1%
9,COc1ccc(C(=O)C2CCCN(Cc3ccsc3)C2)cc1OC (stereo not drawn),-38.5%
10,COCCNCCOc1ccc(C(C)(C)c2ccccc2)cc1.O=C(O)C(=O)O,-2.39%
11,COc1ccc(C(=O)N=C2SC3CS(=O)(=O)CC3N2Cc2ccc(OC)c(OC)c2)cc1 (stereo not drawn),10.7%
12,CC(CCc1ccc(O)cc1)NCCC(c1ccccc1)c1ccccc1 (stereo not drawn),-84.2%
13,COc1ccccc1N1CCN(C(=O)C(OC(C)=O)c2ccccc2)CC1 (stereo not drawn),11.8%
14,CCOC(=O)C1CCN(C(=O)N(CC)CC)CC1,3.77%
15,COCCNC(=O)C1CC(c2ccccc2C(F)(F)F)=NO1 (stereo not drawn),14.7%
16,CC1CCCCC1NC(=O)CCNS(=O)(=O)c1ccc(Cl)cc1 (stereo not drawn),7.29%
17,O=C(C[n+]1cc(-c2ccc(Cl)cc2)n2c1CCCCC2)c1ccccc1.[Br-],-2.53%
18,COc1ccc(N2CCN(CC(O)c3c[nH]c4ccc(OC)cc34)CC2C)cc1 (stereo not drawn),-50.6%
19,COc1ccc(C2NCCc3[nH]cnc32)cc1 (stereo not drawn),0.887%
20,COc1ccc(NC(=O)NCCN2CCN(c3cc(OC)ccc3OC)CC2)cc1,13.5%
21,CCN(CC)c1ccc(/C=N/N2CCN(Cc3ccccc3)CC2)c(O)c1,-0.743%

row,Compound,"hERG current change (%, negative = inhibition) at 1uM"
1,CC(=O)c1ccc(-c2ccc(C(=O)NC3CCCCCC3)o2)cc1,29.5%
2,Cc1ccc(CN2C(=O)CCC2C(=O)NCc2ccccc2Cl)cc1 (stereo not drawn),7.62%
3,COC(=O)C1=CN(Cc2ccc(OC)c(OC)c2)C=C(C(=O)OC)C1c1ccc(F)cc1,4.21%
4,O=C(O)c1cc2ccccc2cc1Nc1ccccc1,6.84%
5,O=S(=O)(Nc1nc2ccccc2nc1Cl)c1ccc2c(c1)OCCO2,8.99%
6,Cc1ccc(S(=O)(=O)N(C)Cc2ccc(-c3nnc4n3CCC4)cc2)cc1,0.889%
7,Cc1ccc(OCCC(=O)OCC(=O)NC(=O)NC2CCCCC2)cc1,14.2%
8,F[B-](F)(F)F.OCC[NH+]=c1cc(-c2ccccc2)oc2ccc(Cl)cc12,-71.1%
9,COc1cccc(-c2nc(CS(=O)(=O)CC(=O)NCCCN3CC(C)CC(C)C3)c(C)o2)c1 (stereo not drawn),-5.41%
10,CCc1ccccc1NC(=O)CN1CCN(CC(=O)Nc2ccc(-c3ccccc3)cc2)CC1,-7.45%
11,Cn1ncc(Br)c1C(=O)Nc1ccc(Br)cn1,16.3%
12,CCOc1ccc(CSC2=NCCN2)cc1Cl.Cl,-4.54%
13,COc1ccc(OCC(O)CNC(=O)/C=C/c2cccc([N+](=O)[O-])c2)cc1 (stereo not drawn),14.8%
14,Cc1cccc(C)c1NC(=S)NN(Cc1ccccc1)c1ccccc1,10.3%
15,Cc1cccc(CCNCc2cc3ccc(C)cc3[nH]c2=O)c1,-54.6%
16,CCOc1ccc(Br)cc1C1C(C(=O)OC)=C(N)Oc2cc(N(C)C)ccc21 (stereo not drawn),16.6%
17,CCCCSc1nnc(-c2cc(Br)ccc2N)c(=O)[nH]1,0.939%
18,COc1ccc(N2CCC(CNC(=S)Nc3cccc(OC)c3)C2)cc1 (stereo not drawn),8.46%
19,O=C(NCc1ccccc1)C(c1ccco1)N(C(=O)c1csnn1)C1CC1 (stereo not drawn),11.6%
20,CC[C@H]1CC2CN3CCc4c([nH]c5ccccc45)C(C(=O)OC)(C2)C13.Cl (stereo partly drawn),7.18%
21,CSc1ccc(S(=O)(=O)N2CCC(C(=O)Nc3ccccc3C(F)(F)F)CC2)cc1,11.7%

row,Compound,"hERG current change (%, negative = inhibition) at 1uM"
1,CCOc1ccc(CN2CCC(n3nccc3NC(=O)CCCc3ccccc3)CC2)cc1,-88.8%
2,Cc1c(C(=O)OCC(=O)Nc2ccc(C(N)=O)cc2)cccc1[N+](=O)[O-],11%
3,O=C(O)c1ccc(SCc2cnc(Cl)s2)cc1,-79.6%
4,C[N+](C)(C)CCN(Cc1ccc(Cl)cc1)c1ccccn1.[I-],6.09%
5,CCOc1ccc(NC(=S)N(CCc2c(C)[nH]c3ccccc23)Cc2cccnc2)cc1,-4.48%
6,O=C1NC(=O)C(CCc2ccncc2)(C2CCCCC2)C(=O)N1,11.2%
7,Cc1ccc(NC(=O)NC2CCCCCCC2)cc1C,11.5%
8,Cc1c(C(=O)N2CCC3(CC2)CC(=O)c2ccccc2O3)cccc1[N+](=O)[O-],-83.9%
9,Cc1cccc(C(=O)N/N=C/c2ccc(OC3CSC3)cc2)c1,-59.8%
10,Nc1nc(CN2CCN(c3ccccc3)CC2)nc(Nc2ccc(Cl)cc2)n1,-44.8%
11,O=C(NC(=S)Nn1cnc2c(cnn2-c2ccccc2)c1=O)c1ccc(Cl)cc1,11.4%
12,Cc1ccc(-n2c(C)nnc2SCC(=O)N2CCc3ccccc3C2)cc1,-19.6%
13,Cc1nnc(NCc2n[nH]c(=O)c3ccccc23)c2ccccc12,9.65%
14,COc1ccc(C(=O)NNC(=O)C(=O)NC2CCCCC2)cc1,4.11%
15,O=C(CN1CCC(n2cnc3cc(F)ccc32)CC1)Nc1ccccc1Br,-23.5%
16,O=C(c1ccc(Cl)cc1)c1cc([N+](=O)[O-])ccc1N1CCOCC1,10.3%
17,CC1CC(C)CN(CCCNC(=O)C2CCN(c3ncnc4c3sc3cccc(F)c34)CC2)C1 (stereo not drawn),-14.9%
18,COC(=O)c1ccccc1NC(=O)CN1CCC(C)CC1,-0.0967%
19,CC1CCN(C(=O)C2CCN(CCCc3ccccc3)CC2)CC1.O=C(O)C(=O)O,-23.5%
20,Cc1ccc(Nc2nc(N)nc(CN3CCCCCC3)n2)c(C)c1,-21.7%
21,CCCN(CCC)CCCOC(=O)c1ccc(Cl)cc1Cl.Cl,-56.8%

row,Compound,"hERG current change (%, negative = inhibition) at 1uM"
1,CCCCc1nc(NCC2CCCO2)c(C#N)c2c1COC(C)(C)C2 (stereo not drawn),6.42%
2,COc1ccc(CN(CCN(C)C)c2ccccn2)cc1.O=C(O)/C=C\C(=O)O,-0.0995%
3,Cc1ccc(N2C(=O)C(CN3CCOCC3)C2c2ccccc2)cc1 (stereo not drawn),-1.12%
4,CC1CCN(CCCCOc2ccccc2F)CC1.O=C(O)C(=O)O,7.61%
5,Cc1csc2nc3cc(C(N)=O)ccc3c(=O)n12,10.2%
6,CC(C)OP(=O)(OC(C)C)C(Nc1ccccc1)c1cccc([N+](=O)[O-])c1 (stereo not drawn),12%
7,COCCn1c(=N)c(C(=O)NCc2ccco2)cc2c(=O)n3ccccc3nc21,-88%
8,Cc1ccc(C)c(CSc2ccc3nnc(-c4ccccn4)n3n2)c1,-54.3%
9,CCOC(=O)CSc1nc(Cc2ccccc2)nc2ccccc12,3.08%
10,COc1ccc(C(CNC(=O)c2ccc(C)o2)N2CCOCC2)cc1 (stereo not drawn),-1.5%
11,CCOc1ccc(OCC(=O)N2CCC3(CC2)CC(=O)c2ccccc2O3)cc1,-56.8%
12,COc1ccc(-c2nn(-c3ccccc3)cc2/C=N/Nc2ccc3ccccc3n2)cc1OC,7.59%
13,CCOC(=O)C1CCN(C(=O)CCS(=O)(=O)c2ccc3c(c2)n(C)c(=O)c(=O)n3C)CC1,10.2%
14,COc1ccc(CN2C3CCCC2CC(NC(=O)Nc2ccccc2C)C3)cc1 (stereo not drawn),-36.5%
15,Cl.N=c1n(CCN2CCCCC2)c2ccccc2n1CC(O)c1ccc(Cl)c(Cl)c1 (stereo not drawn),-70.4%
16,CN1/C(=C\C=C(C#N)C#N)C(C)(C)c2ccccc21,2.94%
17,OCC1(CCc2ccccc2)CCN(Cc2cc(F)ccc2-n2cccn2)CC1,-85.3%
18,COc1ccc(NC(=O)CN2CCN(c3ccc(F)cc3)CC2)cc1Cl,13.2%
19,Oc1c(Cl)cc(Cl)cc1C=Nc1ccc(N2CCOCC2)cc1,9.19%
20,Br.CCOC(=O)c1c(CSC(=N)N)n(C)c2cc(Br)c(OC(C)=O)cc12,-36.7%
21,O=C(O)CCn1c2c(c3ccccc31)CCCC2,19.5%
